Assay [1] is described as follows: NCI Yeast Anticancer Drug Screen. Data for the rad50 strain (AID 155).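 Note: 0% = growth of vehicle-only cultures of the same strain.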 The following applies: S. cerevisiae rad50 strain growth inhibition; at 50.0 µM; stronger effect = higher value. Put shortly: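 Genetically altered yeast (DNA repair pathway); compound treatment; growth inhibition vs vehicle ctrl.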
The nature of assay [2]: NCI Yeast Anticancer Drug Screen. Data for the mec2-1 strain (AID 157). The note with it: S. cerevisiae mec2-1 strain, at 50.0 µM, stronger effect = higher value. An outline of the steps: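 mec2-1 yeast strain, carrying an alteration in DNA damage repair or cell cycle control, was exposed to compounds; growth inhibition was measured relative to vehicle-treated controls.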
Assay [3] in a line: NCI Yeast Anticancer Drug Screen. Data for the sgs1 mgt1 strain (AID 161).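 Note: 0% = growth of cultures given vehicle only.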 The note with it: S. cerevisiae sgs1 mgt1 strain, at 50.0 µM, stronger effect = higher value. Put shortly: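 Compounds are added to genetically altered yeast, and growth is compared with cultures given vehicle alone to give percent inhibition.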
A short description of assay [4]: NCI Yeast Anticancer Drug Screen. Data for the cln2 rad14 strain (AID 165).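 Note: 0% = growth equal to vehicle treated cultures.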 The following applies: S. cerevisiae cln2 rad14 strain, at 50.0 µM, stronger effect = higher value. Put shortly:
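Yeast carrying cln2 and rad14 alterations (cell cycle control and DNA damage repair) were exposed to compounds. Growth inhibition was measured against vehicle-treated controls.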

Assay [5] in a line: NCI Yeast Anticancer Drug Screen. Data for the bub3 strain (AID 167). The following applies: S. cerevisiae bub3 mutant strain, at 50.0 µM, stronger effect = higher value. An outline of the steps: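 Yeast carrying a defined mutation is treated with each compound, and growth is compared with that of vehicle-exposed cells to give inhibition.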
Assay [6] in a line: NCI Yeast Anticancer Drug Screen. Data for the mlh1 rad18 strain (AID 175). The note with it: S. cerevisiae mlh1 rad18 strain growth inhibition; at 50.0 µM; stronger effect = higher value. An outline of the steps: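 Growth inhibition of the yeast strain was measured after compound exposure and expressed relative to vehicle-treated controls. The strain carries defined defects in DNA damage repair.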

These results are taken from PubChem BioAssay (NCI).

The structures appear in SMILES notation. Compounds without any hit were thinned out: in the full panel of roughly 79,000, 15% have a hit. A number with no mark means an inactive call. Activity calls are given as the source filed them. Cut-off read from the data, not from the text of the source: active = growth inhibition above about 70%; inactive = the rest.

On to `CC1=CC(/C=C(\C)CCCc2ccoc2)C2(OC(=O)C(C)=C2O)[C@H]2C1CC[C@@H]2C` (stereo not given in full), for which the growth inhibition in assay [1] was 49.9%; in assay [2], 58.3%; in assay [3] it was 53.5%; in assay [4], 66%; in assay [5] it was 55.5%; in assay [6], 54.9%.

Take `CC1(C)COCN1COCCOCN1COCC1(C)C`: the growth inhibition in assay [1] is 10.2%; in assay [2], -18%; in assay [3], -1.55%; in assay [4], 7.05%; in assay [5], -25.9%; in assay [6], -56.6%.

As for `CC1=CC[C@H]2C(C)=CC[C@@H](C(C)C)[C@@H]2C1`, the growth inhibition is 10.4% in assay [1]; 6.05% in assay [2]; 24.2% in assay [3]; 21.6% in assay [4]; 13.1% in assay [5]; 17.4% in assay [6].

For the compound `O=C(Nc1ccc(Br)cc1)Oc1ccc(-c2ccccc2)cc1`, the growth inhibition in assay [1] was 28.9%; in assay [2] it was 9.15%; in assay [3], 4.6%; in assay [4], 18.1%; in assay [5] it was 41.8%; in assay [6], 18.4%.

As for `CS/C(=N/N=C/c1ccc2ccccc2n1)SS/C(=N/N=C\c1ccc2ccccc2n1)SC`, the growth inhibition was -8.05% in assay [1]; 13.8% in assay [2]; -12.4% in assay [3]; -19.9% in assay [4]; -0.3% in assay [5]; -39.9% in assay [6].

With `C/C(C=C(C#N)C#N)=C\c1ccc(F)cc1`, the growth inhibition in assay [1] was 14.9%; in assay [2], 28.1%; in assay [3] it was -2.1%; in assay [4] it was 30.9%; in assay [5], -7.3%; in assay [6], 21.4%.

With `CN1C(=O)Cc2ccccc21`, the growth inhibition in assay [1] was 9.9%; in assay [2] it was -7.25%; in assay [3] it was -13.3%; in assay [4] it was 11.5%; in assay [5], 20.8%; in assay [6], -1.05%.

For `C[C@H](N)C(=O)/C=C/c1ccccc1`, the growth inhibition in assay [1] is -18.8%; in assay [2], -30.6%; in assay [3], -6.05%; in assay [4], 14.9%; in assay [5], 8.8%; in assay [6], -8.5%.

For the compound `O=C(O)c1cc(/C=C/c2ccccc2)ccc1[N+](=O)[O-]`, the growth inhibition in assay [1] was -11.2%; in assay [2], 25.5%; in assay [3], 7.5%; in assay [4], -33.6%; in assay [5], -5.8%; in assay [6], -3.1%.

For the compound `Cc1ccc(CCCC(=O)O)cc1C`, the growth inhibition in assay [1] was -21.6%; in assay [2], 2.65%; in assay [3], -7.05%; in assay [4], 10.6%; in assay [5], -44.2%; in assay [6], -13.8%.

On to `COC(=O)C1c2ccoc2CC2C1C(O)C(O)C1C(C)(C)CCCC21C` (stereo not given), for which the growth inhibition was 57.5% in assay [1]; 88.6% (active) in assay [2]; 77.8% (active) in assay [3]; 72% (active) in assay [4]; 81.6% (active) in assay [5]; 92.5% (active) in assay [6].

For `O=c1[nH]nc(Cc2ccc(Cl)cc2)n1CCO`, the growth inhibition in assay [1] was 8.2%; in assay [2], 5.95%; in assay [3], 19.6%; in assay [4] it was 3.75%; in assay [5], 5.85%; in assay [6] it was -21.1%.

Consider `CC(C)(C)NC(=O)CCC(=O)O`, for which the growth inhibition is -8.65% in assay [1]; -19.4% in assay [2]; -16% in assay [3]; -18.2% in assay [4]; -2.3% in assay [5]; -7.3% in assay [6].

Turning to `Cc1cc(S(=O)(=O)Nc2nc(N)n(C)n2)c(S)cc1Cl`, the growth inhibition is -19.1% in assay [1]; -18.3% in assay [2]; -3.3% in assay [3]; -3.1% in assay [4]; -29.2% in assay [5]; -1.85% in assay [6].

For the compound `CC(=O)Oc1cccc(OC(=O)Nc2ccc(C)c(NC(=O)Oc3cccc(OC(C)=O)c3)c2)c1`, the growth inhibition in assay [1] is 26.2%; in assay [2] it was 22.6%; in assay [3], 9.75%; in assay [4], 19.3%; in assay [5], -0.4%; in assay [6], 34.5%.

As to `CC1(C)C2CC=C(/C=N\Nc3ccc([N+](=O)[O-])cc3[N+](=O)[O-])C1C2` (stereo not given), the growth inhibition in assay [1] is -1.5%; in assay [2], 1.95%; in assay [3] it was -2.3%; in assay [4], -3.35%; in assay [5], -11.6%; in assay [6] it was -12.1%.

With `COC(=O)CCSc1ccccc1`, the growth inhibition in assay [1] is 0.55%; in assay [2], -12%; in assay [3] it was 5.45%; in assay [4] it was 6.7%; in assay [5], -15.1%; in assay [6], -7.6%.

Take `COc1ccc(N=Cc2ccc(N(CCC#N)S(=O)(=O)c3ccccc3)cc2)cc1`: the growth inhibition was 0.2% in assay [1]; -13.3% in assay [2]; 2.05% in assay [3]; 11.2% in assay [4]; 9.25% in assay [5]; -3.15% in assay [6].

For the compound `CC(C)(N)C(=O)O`, the growth inhibition was 1.2% in assay [1]; 24.5% in assay [2]; 24.6% in assay [3]; -10.9% in assay [4]; -12.1% in assay [5]; -6.85% in assay [6].

As for `c1ccc(-c2cc(-c3ccccc3)n(-c3ccccc3)c2-c2ccccc2)cc1`, the growth inhibition in assay [1] is 8.45%; in assay [2] it was 5.85%; in assay [3], 0.45%; in assay [4], -5.35%; in assay [5], 24.4%; in assay [6], -3.35%.
